# Experimental data reported in a collection of fitness landscapes (doi:10.1016/j.celrep.2020.107928).
# Over roughly 81,000 sequences, “one-hybrid fitness for binding parS DNA” has its median near -0.17; the highest 2% begin near 0.51. What follows is part of a selection rich in the highest values, with near analogues and random picks from the rest.
# B1: Caulobacter ParB omega fusion; a variant is named by its letters at X, in order, B8GW30 (parent)
# chain: MESVVVGEPGMSEGRRGLGRGLSALLGEVDAAPAQAPGEQLGGSREAPIEILQRNPDQPRRTFREEDLEDLSNSIREKGVLQPILVRPSPDTAGEYQIVAGERAWRAAQRAGLKTVPIMVRELDDLAVLEIGIIENVQRADLNVLEEALSYKVLMEKFERTQENIAQTIGKSXSHVANXMRLLXLPDEVQSYLVSGELTAXHARAIAAAADPVALAKQIIEGGLSVRETEALARKAPNLSAGKSKGGRPPRVKDTDTQALESDLSSVLGLDVSIDHRGSTGTLTITYATLEQLDDLCNRLTRGI
# Variants of: B1
# Experiment: one-hybrid fitness for binding parS DNA (scaled: cognate 1, non-cognate 0); higher = stronger binding
# Settings: with parS DNA site
# Method in brief: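 Fitness is the rescaled log change in variant-to-wild-type read ratio, measured by Illumina sequencing of plasmids before and after bacterial one-hybrid selection. The scale puts cognate at 1 and non-cognate at 0. Selection of Caulobacter ParB libraries, four specificity codons randomised, took place in E. coli USO with a HIS3 reporter, site 19 bp from the promoter, over 48 hours at 37°C on M9-minus-histidine with 0.1 mM IPTG and 5 mM 3-AT.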
row,Variant,one-hybrid fitness for binding parS DNA
1,YYVT,≤ 0.2
2,MVNS,≤ 0.2
3,FTLM,≤ 0.2
4,AFVL,≤ 0.2
5,RKKM,0.231
6,RKKF,0.238
7,RKKT,0.604
8,RKVR,≤ 0.2
9,RKVD,≤ 0.2
10,RKVT,0.795
11,RPEH,≤ 0.2
12,KRWH,≤ 0.2
13,QVGR,≤ 0.2
14,CDRV,≤ 0.2
15,YIYL,≤ 0.2
16,MNCF,≤ 0.2
17,ICRD,≤ 0.2
18,RCQS,0.986
19,RTQD,0.202
20,RPQS,≤ 0.2
21,RIQH,≤ 0.2
22,RIQS,0.99
23,RAQS,0.998
24,RDQS,≤ 0.2

row,Variant,one-hybrid fitness for binding parS DNA
1,RTQS,0.951
2,RAQD,≤ 0.2
3,RAQN,0.436
4,RIQD,≤ 0.2
5,RTQH,0.332
6,CQTC,≤ 0.2
7,RWDL,≤ 0.2
8,WRAH,≤ 0.2
9,AEGK,≤ 0.2
10,AIFS,≤ 0.2
11,DPKT,≤ 0.2
12,RMQS,1.02
13,RHQH,≤ 0.2
14,RMQH,0.313
15,RHQS,0.927
16,RSQS,0.984
17,RSQN,0.427
18,RFQS,1
19,RFQH,≤ 0.2
20,RSQD,≤ 0.2
21,RFQN,0.457
22,RHQN,0.382
23,RMQN,0.501
24,GAHD,≤ 0.2

row,Variant,one-hybrid fitness for binding parS DNA
1,TLCR,≤ 0.2
2,MEVG,≤ 0.2
3,LAGY,≤ 0.2
4,QVDH,≤ 0.2
5,IRKY,≤ 0.2
6,FNNR,≤ 0.2
7,TAFI,≤ 0.2
8,QSRA,≤ 0.2
9,TERS,≤ 0.2
10,APMD,≤ 0.2
11,RLQS,1
12,RLQH,0.324
13,RLQP,0.206
14,RKQS,0.793
15,RKQN,0.3
16,RKQD,≤ 0.2
17,ERKR,≤ 0.2
18,LEPN,≤ 0.2
19,CCRD,≤ 0.2
20,QNCR,≤ 0.2
21,RQVG,0.88
22,RQKH,0.269
23,RQVQ,≤ 0.2
24,RQKG,0.939

row,Variant,one-hybrid fitness for binding parS DNA
1,RQKN,0.433
2,RQVK,≤ 0.2
3,WNHS,≤ 0.2
4,KAIM,≤ 0.2
5,IGNS,≤ 0.2
6,NFGS,≤ 0.2
7,GEDR,≤ 0.2
8,QFAT,≤ 0.2
9,GTTA,≤ 0.2
10,ATEM,≤ 0.2
11,RTDM,0.289
12,RTKM,0.594
13,RSKM,0.378
14,RTVM,0.315
15,RTYM,0.341
16,RTRM,0.517
17,TLKA,≤ 0.2
18,TQQG,≤ 0.2
19,HCKF,≤ 0.2
20,YAFG,≤ 0.2
21,KYYR,≤ 0.2
22,ILTL,≤ 0.2
23,RCSD,≤ 0.2
24,RHSS,0.912

row,Variant,one-hybrid fitness for binding parS DNA
1,RISN,0.454
2,RMSD,≤ 0.2
3,RISS,0.992
4,RMSH,≤ 0.2
5,RPSS,≤ 0.2
6,RISD,≤ 0.2
7,RHSP,≤ 0.2
8,RMSS,0.977
9,RCSS,0.978
10,RHSN,0.379
11,AKPM,≤ 0.2
12,LGTM,≤ 0.2
13,TQKH,≤ 0.2
14,LPSR,≤ 0.2
15,NDSK,≤ 0.2
16,CAPL,≤ 0.2
17,RWPN,≤ 0.2
18,SQSF,≤ 0.2
19,PHLE,≤ 0.2
20,GVSS,≤ 0.2
21,LVRT,≤ 0.2
22,FMSS,≤ 0.2
23,RASN,0.435
24,RKSN,0.296

row,Variant,one-hybrid fitness for binding parS DNA
1,RASH,0.225
2,RKSP,≤ 0.2
3,RFSP,≤ 0.2
4,RASS,1
5,FMSD,≤ 0.2
6,FMSQ,0.554
7,RFSS,1.01
8,RFSH,≤ 0.2
9,RKSS,0.811
10,IYTS,≤ 0.2
11,TWRH,≤ 0.2
12,GPLA,≤ 0.2
13,YVAM,≤ 0.2
14,RYVW,0.209
15,HRKW,≤ 0.2
16,RSSS,0.99
17,RSSP,≤ 0.2
18,RSSD,≤ 0.2
19,YNTS,≤ 0.2
20,REGT,0.201
21,RSGT,0.91
22,RPGT,≤ 0.2
23,RGGT,0.493
24,RDGT,≤ 0.2

row,Variant,one-hybrid fitness for binding parS DNA
1,RCGT,0.882
2,TFAS,≤ 0.2
3,AMCN,≤ 0.2
4,LFSE,≤ 0.2
5,CKQG,≤ 0.2
6,NSAT,≤ 0.2
7,RQKC,0.926
8,RQKR,≤ 0.2
9,RQVR,≤ 0.2
10,RQVC,0.828
11,RQVF,≤ 0.2
12,RQKK,≤ 0.2
13,RWDM,≤ 0.2
14,RWDY,0.264
15,RWNR,≤ 0.2
16,RWDC,0.635
17,RWNM,0.221
18,RWNC,0.79
19,GKCT,≤ 0.2
20,STTT,≤ 0.2
21,WKGT,≤ 0.2
22,SGKS,≤ 0.2
23,RITI,≤ 0.2
24,RAIF,≤ 0.2

row,Variant,one-hybrid fitness for binding parS DNA
1,RAPG,0.569
2,RDPG,≤ 0.2
3,RPPG,≤ 0.2
4,RAIG,0.871
5,RAPH,≤ 0.2
6,RCPG,0.81
7,RAPD,≤ 0.2
8,RAIH,≤ 0.2
9,NVNI,≤ 0.2
10,DVVY,≤ 0.2
11,LLTC,≤ 0.2
12,GHGR,≤ 0.2
13,HSMG,≤ 0.2
14,RQEF,0.206
15,ATMR,≤ 0.2
16,RCAP,≤ 0.2
17,RSAD,≤ 0.2
18,RSAP,≤ 0.2
19,RPAS,≤ 0.2
20,RCAS,1.01
21,RSAS,0.998
22,NQVG,≤ 0.2
23,TRNP,≤ 0.2
24,TIYS,≤ 0.2

row,Variant,one-hybrid fitness for binding parS DNA
1,IDLD,≤ 0.2
2,SILM,≤ 0.2
3,LWSP,≤ 0.2
4,SLKT,≤ 0.2
5,GRNC,≤ 0.2
6,RPRS,≤ 0.2
7,RCRD,≤ 0.2
8,RSRN,0.416
9,RCYP,≤ 0.2
10,RSRD,≤ 0.2
11,RSRS,0.913
12,RPYS,≤ 0.2
13,RCYS,1
14,RCRS,0.877
15,SCVM,≤ 0.2
16,FTPD,≤ 0.2
17,ALCC,≤ 0.2
18,WPLG,≤ 0.2
19,IPVF,≤ 0.2
20,FYHT,≤ 0.2
21,RINY,0.513
22,RIDY,0.396
23,RINS,0.923
24,RIDS,0.987

row,Variant,one-hybrid fitness for binding parS DNA
1,RIND,0.258
2,RPNY,≤ 0.2
3,RIDH,0.231
4,RIDD,≤ 0.2
5,RINH,0.284
6,TGRK,≤ 0.2
7,MPPM,≤ 0.2
8,WDNC,≤ 0.2
9,KSER,≤ 0.2
10,STLE,≤ 0.2
11,DQQL,≤ 0.2
12,GHWC,≤ 0.2
13,KPDR,≤ 0.2
14,TRSC,≤ 0.2
15,NTIS,≤ 0.2
16,RKCA,0.503
17,RCCA,0.677
18,RPCA,≤ 0.2
19,RGCA,≤ 0.2
20,RWCA,0.317
21,RTCA,0.572
22,RSCA,0.579
23,RMCA,0.633
24,RNCA,0.348

row,Variant,one-hybrid fitness for binding parS DNA
1,QSLF,≤ 0.2
2,QAWS,≤ 0.2
3,ATLF,≤ 0.2
4,PAPL,≤ 0.2
5,PDPW,≤ 0.2
6,DFDR,≤ 0.2
7,QQYT,≤ 0.2
8,KPHF,≤ 0.2
9,RHCA,0.55
10,DHCA,≤ 0.2
11,LGTH,≤ 0.2
12,RQTN,0.43
13,RQTM,0.331
14,RQTC,0.966
15,RQTQ,≤ 0.2
16,RQTT,0.929
17,RQTD,0.217
18,RQTH,≤ 0.2
19,RQTP,≤ 0.2
20,RQTK,≤ 0.2
21,RQTG,1.01
22,RQTS,0.984
23,RQTF,0.211
24,KANM,≤ 0.2

row,Variant,one-hybrid fitness for binding parS DNA
1,NRAG,≤ 0.2
2,PIVT,≤ 0.2
3,QDIR,≤ 0.2
4,IPSC,≤ 0.2
5,PVWG,≤ 0.2
6,CTRC,≤ 0.2
7,QFWR,≤ 0.2
8,VWSI,≤ 0.2
9,QVFN,≤ 0.2
10,RFDF,≤ 0.2
11,NFDC,≤ 0.2
12,AFNC,≤ 0.2
13,RFNE,≤ 0.2
14,RFDC,0.793
15,RFNC,0.94
16,PPHC,≤ 0.2
17,DNGY,≤ 0.2
18,RIHC,0.977
19,RILC,0.97
20,RILM,0.333
21,RINC,0.955
22,RIHQ,≤ 0.2
23,RIYQ,≤ 0.2
24,RIHK,≤ 0.2

row,Variant,one-hybrid fitness for binding parS DNA
1,RILR,≤ 0.2
2,RINF,0.201
3,RINM,0.381
4,RIYR,≤ 0.2
5,RIYC,0.964
6,RNGM,≤ 0.2
7,LKKY,≤ 0.2
8,QVQI,≤ 0.2
9,YEHV,≤ 0.2
10,QGHV,≤ 0.2
11,HFFL,≤ 0.2
12,LRSA,≤ 0.2
13,AADE,≤ 0.2
14,CFNA,≤ 0.2
15,WWKS,≤ 0.2
16,ECSL,≤ 0.2
17,PWPM,≤ 0.2
18,PHSN,≤ 0.2
